Results published in ChEMBL document CHEMBL1961873, “Compounds: GSK PKIS; Assays: Nanosyn kinase panel” (2012).

Legend:
[1] = molecular target: Mitogen-activated protein kinase 3 (Homo sapiens) (UniProt P27361); conditions: at 1 µM;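 also: values are mean percent inhibition of MAPK3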
[2] = molecular target: SRSF protein kinase 3 (Homo sapiens) (UniProt Q9UPE1); conditions: at 0.1 µM
[3] = molecular target: SRSF protein kinase 3 (Homo sapiens) (UniProt Q9UPE1); conditions: at 1 µM
[4] = molecular target: Mitogen-activated protein kinase 14 (Homo sapiens) (UniProt Q16539); conditions: at 0.1 µM
[5] = molecular target: Mitogen-activated protein kinase 14 (Homo sapiens) (UniProt Q16539); conditions: at 1 µM
[6] = molecular target: Mitogen-activated protein kinase 11 (Homo sapiens) (UniProt Q15759); conditions: at 0.1 µM
[7] = molecular target: Mitogen-activated protein kinase 11 (Homo sapiens) (UniProt Q15759); conditions: at 1 µM
[8] = molecular target: T1, Mitogen-activated protein kinase 13 (Homo sapiens) (UniProt O15264); conditions: at 0.1 µM
T1 sequence (whole entry): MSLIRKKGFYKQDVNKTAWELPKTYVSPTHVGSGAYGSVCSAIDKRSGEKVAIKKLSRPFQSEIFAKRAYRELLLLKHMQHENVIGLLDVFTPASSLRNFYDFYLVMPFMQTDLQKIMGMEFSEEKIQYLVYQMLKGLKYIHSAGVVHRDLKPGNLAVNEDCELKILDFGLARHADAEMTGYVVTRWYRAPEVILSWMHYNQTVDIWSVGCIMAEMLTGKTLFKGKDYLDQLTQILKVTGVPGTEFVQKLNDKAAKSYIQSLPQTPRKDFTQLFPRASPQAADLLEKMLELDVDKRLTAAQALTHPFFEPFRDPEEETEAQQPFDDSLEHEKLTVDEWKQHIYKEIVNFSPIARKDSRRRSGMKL

[9] = molecular target: T1, Mitogen-activated protein kinase 13 (Homo sapiens); conditions: at 1 µM
[10] = molecular target: T2, Mitogen-activated protein kinase 12 (Homo sapiens) (UniProt P53778); conditions: at 0.1 µM
T2 sequence (whole entry): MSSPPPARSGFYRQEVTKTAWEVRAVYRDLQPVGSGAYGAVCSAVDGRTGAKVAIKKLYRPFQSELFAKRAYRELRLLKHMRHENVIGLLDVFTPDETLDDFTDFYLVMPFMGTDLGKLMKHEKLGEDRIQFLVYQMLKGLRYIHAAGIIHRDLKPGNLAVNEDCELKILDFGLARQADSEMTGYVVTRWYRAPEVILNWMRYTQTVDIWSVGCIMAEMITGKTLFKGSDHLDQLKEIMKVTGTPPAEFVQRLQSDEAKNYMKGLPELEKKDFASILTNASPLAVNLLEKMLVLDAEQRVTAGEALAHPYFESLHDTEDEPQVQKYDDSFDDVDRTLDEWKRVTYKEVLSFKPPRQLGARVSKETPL

Sequence of Mitogen-activated protein kinase 3 (Homo sapiens) (P27361 whole entry): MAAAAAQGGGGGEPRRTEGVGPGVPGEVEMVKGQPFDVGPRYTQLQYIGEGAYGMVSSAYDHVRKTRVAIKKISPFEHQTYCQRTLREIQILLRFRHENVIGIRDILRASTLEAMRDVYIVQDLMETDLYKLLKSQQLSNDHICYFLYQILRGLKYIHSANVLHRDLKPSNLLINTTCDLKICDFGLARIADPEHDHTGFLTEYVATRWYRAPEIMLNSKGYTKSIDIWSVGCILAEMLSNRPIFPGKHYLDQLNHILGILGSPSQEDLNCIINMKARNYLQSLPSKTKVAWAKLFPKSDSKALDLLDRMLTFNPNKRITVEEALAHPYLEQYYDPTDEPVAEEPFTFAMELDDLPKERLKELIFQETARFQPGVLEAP
Sequence of SRSF protein kinase 3 (Homo sapiens) (Q9UPE1 whole entry): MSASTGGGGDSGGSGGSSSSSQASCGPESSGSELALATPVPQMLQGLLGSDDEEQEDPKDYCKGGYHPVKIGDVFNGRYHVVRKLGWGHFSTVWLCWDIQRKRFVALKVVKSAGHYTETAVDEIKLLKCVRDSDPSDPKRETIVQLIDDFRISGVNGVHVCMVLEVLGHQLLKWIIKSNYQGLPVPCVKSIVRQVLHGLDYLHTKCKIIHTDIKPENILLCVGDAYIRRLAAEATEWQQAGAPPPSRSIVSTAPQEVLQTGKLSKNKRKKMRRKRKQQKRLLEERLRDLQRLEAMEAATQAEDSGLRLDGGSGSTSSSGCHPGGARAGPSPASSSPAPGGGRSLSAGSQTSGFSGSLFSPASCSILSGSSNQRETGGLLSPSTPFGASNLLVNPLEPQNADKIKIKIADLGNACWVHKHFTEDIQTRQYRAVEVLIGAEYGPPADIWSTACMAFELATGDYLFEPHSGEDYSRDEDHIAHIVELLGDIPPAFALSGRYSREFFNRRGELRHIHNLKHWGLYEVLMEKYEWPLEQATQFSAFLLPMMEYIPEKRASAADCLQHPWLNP
Sequence of Mitogen-activated protein kinase 11 (Homo sapiens) (Q15759 whole entry): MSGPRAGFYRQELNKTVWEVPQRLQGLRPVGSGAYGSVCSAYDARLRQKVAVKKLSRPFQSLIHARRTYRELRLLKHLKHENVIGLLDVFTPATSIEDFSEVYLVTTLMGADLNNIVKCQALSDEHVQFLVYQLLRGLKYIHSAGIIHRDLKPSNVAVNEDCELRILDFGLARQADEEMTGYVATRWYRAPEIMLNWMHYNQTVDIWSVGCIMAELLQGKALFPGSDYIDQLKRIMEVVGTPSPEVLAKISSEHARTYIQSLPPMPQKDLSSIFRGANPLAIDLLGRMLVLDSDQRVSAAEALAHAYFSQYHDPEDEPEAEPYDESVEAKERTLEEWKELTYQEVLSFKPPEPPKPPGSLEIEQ
Sequence of Mitogen-activated protein kinase 14 (Homo sapiens) (Q16539 whole entry): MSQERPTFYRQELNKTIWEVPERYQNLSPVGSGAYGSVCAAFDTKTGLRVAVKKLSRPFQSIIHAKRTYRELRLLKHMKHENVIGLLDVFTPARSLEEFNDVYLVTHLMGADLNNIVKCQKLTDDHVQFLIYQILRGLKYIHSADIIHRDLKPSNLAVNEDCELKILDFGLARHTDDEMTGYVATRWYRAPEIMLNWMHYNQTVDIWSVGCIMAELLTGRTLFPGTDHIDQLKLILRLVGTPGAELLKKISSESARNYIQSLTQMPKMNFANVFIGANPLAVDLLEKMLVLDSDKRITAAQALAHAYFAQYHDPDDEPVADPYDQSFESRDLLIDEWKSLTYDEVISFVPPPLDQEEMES

SMILES | inhibition [1] | inhibition [2] | inhibition [3] | inhibition [4] | inhibition [5] | inhibition [6] | inhibition [7] | inhibition [8] | inhibition [9] | inhibition [10]
CCN1CCC(CC(=O)Nc2n[nH]c3nc(-c4cccs4)c(Br)cc23)CC1 | 0.02% | -0.78% | 2.42% | -3.19% | 0.26% | -1.99% | 3.07% | -0.36% | -1.98% | -1.67%
COc1ccc(COc2ccc(Cc3cnc(N)nc3N)cc2OC)cc1 | 0.29% | 2.01% | 0.79% | 0.58% | 4.45% | 2.44% | 1% |  | 0.37% | -1.2%
COc1cc2c(cc1Nc1nc(N3CCc4ccccc43)c3cc[nH]c3n1)N(C(=O)CN(C)C)CC2 | 1.51% | 0.87% | 1.46% | 3.41% | 3.7% | 2.84% | 1.85% | 0.4% | 2.2% | 0.57%
CNC(=O)c1cncc(/C=C/c2c(Cl)cccc2Cl)c1 | 3.8% | 2.22% | 0.6% | 6.41% | 8.04% | 2.44% | 4.25% | 3.64% | 5.05% | 3.45%
COc1cc(C)c(NC(=O)CN(C)C)cc1Nc1nc(Nc2cccc(F)c2C(N)=O)c2cc[nH]c2n1 | 0.63% | 2.12% | 7.69% | 1.35% | 5.59% | 3.27% | 3.23% | -0.43% | 1.87% | 0.52%
COc1ccc(-c2nn3ncccc3c2-c2ccnc(Nc3ccc(Cl)c(C(F)(F)F)c3)n2)cc1 | 4.01% | -2.03% | -0.79% | 4.58% | 36.1% | 2.93% | 16.8% | 0.64% | 1.01% | 1.67%
Cc1nnc(-c2ccc(C)c(-c3ccc(C(=O)Nc4cccc(C#N)c4)cc3)c2)o1 | 5.78% | -2.92% | -1.26% |  |  | 5.2% | 22.9% | 3.5% | 1.58% | -0.3%
NC(=O)c1ccc(-c2nc(-c3ccccn3)c(-c3ccc4c(c3)OCO4)[nH]2)cc1 | 1.38% | -1.12% | 0.34% | 7.26% | 15.5% | 5.42% | 10.6% | 1.16% | 2.44% | 0.17%
CCn1c(-c2nonc2N)nc2cncc(C(=O)N3CC[C@H](N)C3)c21 | 2.72% | -3.11% | -1.83% | -0.78% | 10.7% | 3.38% | 9.04% | 2.29% | 5.01% | 0.14%
CN(C)c1cc2c(Nc3ccc4nc(Cc5ccccc5)[nH]c4c3)ncnc2cn1 | 4.66% | -0.28% | -1.52% | 6.65% | 9.66% | 1.34% |  | 1.99% | 5.16% | 5.41%
CS(=O)(=O)CCNCc1ccc(-c2ccc3ncnc(Nc4ccc(OCc5ccccc5)c(Cl)c4)c3c2)o1 | 0.5% | 2.57% | 4.72% | -0.17% | 3.25% | -1.17% | 0.8% | 0.47% | 2.09% | 1.33%
CCn1c(-c2nonc2N)nc2cncc(C(=O)N3CCNCC3)c21 | 7.02% | 0.64% | -1.54% | 14.5% | 20.5% | 5.86% | 5.3% | 6.15% | 7.35% | 3.73%
COc1ccc(-c2coc3ncnc(N)c23)cc1 | 2.51% | -0.31% | -3.44% | 4.37% | 13.4% | 4.69% | 7.25% | 1.38% | 5.26% | 1.11%
Nc1nc(-c2ccccn2)c(-c2ccc3ncccc3n2)s1 | 1.04% | 0.57% | 0.83% | -0.64% | 6.59% | 1.28% | 3.29% | 2.8% | 5.95% | -0.21%
COc1cc(C=NNc2ncnc3c2cnn3-c2ccccc2)ccc1O | 1.84% | 2.22% | 4.19% | 4.51% | 10.7% | 3.59% | 9.09% | 3.08% | 7.17% | 1.85%
CS(=O)(=O)CCNCc1ccc(-c2ccc3ncnc(Nc4ccc(OCc5cccc(F)c5)c(C(F)(F)F)c4)c3c2)o1 | 2.51% | -1.77% | -0.64% | 4.28% | 11.8% | 3.77% | 8.93% | 1.37% | 5.37% | 1.92%
COc1cc2ncn(-c3cc(O[C@@H](C)c4ccccc4Cl)c(C(N)=O)s3)c2cc1OC | 3.07% | -3.53% | -0.07% | 6.72% | 7.39% | 3.1% | 2.35% | 4.76% | 3.82% | 3.18%

SMILES | inhibition [1] | inhibition [2] | inhibition [3] | inhibition [4] | inhibition [5] | inhibition [6] | inhibition [7] | inhibition [8] | inhibition [9] | inhibition [10]
NC(=O)c1cccc(Nc2nccc(Nc3cccc4[nH]ncc34)n2)c1 | 1.82% | 0.19% | 3.95% | 4.23% | 2.87% | -1.99% | 3.32% | -0.37% | 1.26% | -1.53%
Cc1cccc(-c2n[nH]cc2-c2ccc3ncccc3n2)n1 | 0.82% | -1.48% | -0.43% | 2.51% | 12% | -0.93% | 0.8% | 1.23% | -0.48% | 0.84%
Fc1cccc(COc2ccc(Nc3ncnc4sc(-c5cccs5)cc34)cc2Cl)c1 | 1.8% | 0.46% | 0.83% | 0.93% | 1.59% | -0.98% | -0.33% | 1.26% | 0.64% | 0.6%
COc1ccc2cc(-c3c(-c4ccncc4)nc(-c4ccc([S+](C)[O-])cc4)n3C)ccc2c1 (stereo unspecified) | 0.18% | -1.39% | -1.03% | 1.72% | 8.34% | 3.87% | 7.24% | -1.65% | 3.19% | 2.2%
Fc1cccc(COc2ccc(Nc3ncnc4cc(-c5ccc[nH]5)sc34)cc2Cl)c1 | 1.55% | -2.27% | -1.34% | 1.24% | 4.89% | 0.23% | -0.16% | 1.98% | 2.15% | 4.35%
CCn1c(-c2nonc2N)nc2c(C#CC(C)(C)O)nc(OC[C@@H](N)c3ccccc3)cc21 | 1.84% | 0.05% | 3.01% | 1.93% | 1.14% | -1.91% | 1.34% | -0.23% | -0.87% | -1.46%
CS(=O)(=O)CCNCc1nc(-c2ccc3ncnc(Nc4ccc(F)c(Cl)c4)c3c2)cs1 | 3.66% | 2.2% | 1.52% | 2.36% | 5.56% | 2.75% | 5.6% | 2.57% | 1.21% | 0.83%
CCn1c(-c2nonc2N)nc2ccncc21 | 1.29% | -2.05% | -2.78% | 2.59% | 3.78% | 2.84% | 2.34% | 0.59% | 0.17% | 2.32%
O=C1NC(=O)C(c2ccc(Cl)cc2)=C1Nc1ccc(Cl)c(C(=O)O)c1 | 0% | 0.85% | 1.51% | 0.32% | -0.58% | -1.36% | -1.39% | -5.51% | -3.8% | -2.36%
Cc1ccc(C(=O)NC2CCCCC2)cc1-c1ccc(C(=O)NCC2CC2)cc1 | 0.88% | 1.95% | 0.5% | 5.36% | 17.4% | 4.59% | 14.2% | 1.77% | 2.53% | -0.98%
CCCN1CCC(Oc2cc(Nc3nc(Nc4cccc(F)c4C(N)=O)c4cc[nH]c4n3)c(OC)cc2Cl)CC1 | 2.9% | 0.09% | 3.91% | 0.2% | 3.85% | 0.2% | 0.06% | 0.04% | -0.16% | -0.75%
Nc1ncnc2occ(-c3ccc(NC(=O)Nc4cccc(C(F)(F)F)c4)cc3)c12 | 3.6% | 19% | 62.5% | 16.1% | 43.4% | 9.18% | 41% | 6.92% | 19.3% | 7.81%
CS(=O)(=O)CCN(CC#N)Cc1ccc(-c2ccc3ncnc(Nc4ccc(OCc5cccc(F)c5)c(Cl)c4)c3c2)o1 | 1.61% | -3.37% | -0.95% | 4.64% | 3.94% | 1.26% | 0.56% | 3.05% | 2.39% | 2.47%
O=C(Nc1n[nH]c2nc(-c3ccco3)c(Br)cc12)C1CC1 | 2.64% | -0.09% | -0.41% | 2.53% | 6.49% | 3.09% | 3.71% | 1.46% | 2.57% | 2.55%
CC1=C(C(=O)Nc2ccc3[nH]ncc3c2)C(c2ccc(Cl)c(Cl)c2)CC(=O)N1 (stereo unspecified) | 14.6% | -0.02% | 1.57% | 1.46% | 4.94% | 0.46% | 0.24% | -0.61% | 2.05% | -0.46%
N#Cc1c(NC(=O)c2cccc3ccccc23)sc2c1CCCC2 | 0.11% | -0.61% | -2.89% | 2.97% | 5.23% | 0.78% | 4.42% | 2.16% | 3.76% | 2.38%
CCn1c(-c2nonc2N)nc2c(N3CCCC3)nccc21 | 1.82% | 0.04% | -1.21% | 1.24% | -3.47% | 0.58% | 2.54% | -0.53% | -1.01% | 0.01%
